About 410 targets per protein were measured; listed, in parts, are those with the strongest signals and a random draw of the rest.
Key:
Assay in all cases: glycan array binding signal (z-score within array); higher = stronger binding
Conditions in all cases: glycan notation: IUPAC condensed, linker removed
Fuc(a1-2)Gal(b1-3)GalNAc = target: Fuc(a1-2)Gal(b1-3)GalNAc
Procedure, shortened: (§1)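 Columns mapping to the same glycan were averaged after glycan names were converted to IUPAC-condensed notation. The data come from 3228 arrays in the Consortium for Functional Glycomics database, limited to those with an available protein sequence. Binding is reported as a within-array Z-score averaged across arrays of one protein sequence and across linkers.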

[1] = target: Fuc(a1-2)[Gal(a1-3)]Gal(b1-4)Glc
Procedure, shortened: as §1

[2] = target: Fuc(a1-2)[GalNAc(a1-3)]Gal
Procedure, shortened: as §1

[3] = target: Fuc(a1-2)[GalNAc(b1-3)]Gal
Procedure, shortened: as §1

Fuc(a1-3)GlcNAc = target: Fuc(a1-3)GlcNAc
Procedure, shortened: as §1

Gal(a1-2)Gal = target: Gal(a1-2)Gal
Procedure, shortened: as §1

[4] = target: Gal(b1-3)[Fuc(a1-4)]GlcNAc(b1-3)Gal(b1-4)GlcNAc
Procedure, shortened: as §1

Gal(b1-4)GlcNAc = target: Gal(b1-4)GlcNAc
Procedure, shortened: as §1

[5] = target: Gal(b1-4)GlcNAc(b1-3)Gal(b1-4)Glc
Procedure, shortened: as §1

[6] = target: Gal(b1-4)GlcNAc(b1-3)Gal(b1-4)GlcNAc
Procedure, shortened: as §1

Gal4S6S(b1-4)GlcNAc = target: Gal4S6S(b1-4)GlcNAc
Procedure, shortened: as §1

Gal6S(b1-4)Glc = target: Gal6S(b1-4)Glc
Procedure, shortened: as §1

Gal6S(b1-4)GlcNAc = target: Gal6S(b1-4)GlcNAc
Procedure, shortened: as §1

GlcNAc(b1-3)Gal(b1-4)Glc = target: GlcNAc(b1-3)Gal(b1-4)Glc
Procedure, shortened: as §1

[7] = target: Man(a1-2)Man(a1-3)[Man(a1-2)Man(a1-6)]Man
Procedure, shortened: as §1

[8] = target: Man(a1-2)Man(a1-3)[Man(a1-2)Man(a1-6)]Man(a1-6)[Man(a1-2)Man(a1-2)Man(a1-3)]Man(b1-4)GlcNAc(b1-4)GlcNAc
Procedure, shortened: as §1

[9] = target: Neu5Ac(a2-3)Gal(b1-3)[Neu5Ac(a2-6)]GalNAc
Procedure, shortened: as §1

[10] = target: Neu5Ac(a2-3)Gal(b1-4)GlcNAc(b1-2)Man(a1-3)[Neu5Ac(a2-3)Gal(b1-4)GlcNAc(b1-2)Man(a1-6)]Man(b1-4)GlcNAc(b1-4)GlcNAc
Procedure, shortened: as §1

[11] = target: Neu5Ac(a2-3)Gal(b1-4)GlcNAc(b1-3)Gal(b1-4)GlcNAc(b1-3)Gal(b1-4)GlcNAc
Procedure, shortened: as §1

[12] = target: Neu5Ac(a2-3)Gal(b1-4)[Fuc(a1-3)]GlcNAc
Procedure, shortened: as §1

[13] = target: Neu5Ac(a2-3)Gal(b1-4)[Fuc(a1-3)]GlcNAc(b1-3)Gal(b1-4)GlcNAc
Procedure, shortened: as §1

[14] = target: Neu5Ac(a2-3)Gal(b1-4)[Fuc(a1-3)]GlcNAc(b1-3)Gal(b1-4)[Fuc(a1-3)]GlcNAc(b1-3)Gal(b1-4)[Fuc(a1-3)]GlcNAc
Procedure, shortened: as §1

[15] = target: Neu5Ac(a2-3)Gal6S(b1-4)GlcNAc
Procedure, shortened: as §1

Neu5Ac(a2-3)GalNAc = target: Neu5Ac(a2-3)GalNAc
Procedure, shortened: as §1

[16] = target: Neu5Ac(a2-6)Gal(b1-4)GlcNAc(b1-3)Gal(b1-4)[Fuc(a1-3)]GlcNAc(b1-3)Gal(b1-4)[Fuc(a1-3)]GlcNAc
Procedure, shortened: as §1

[17] = target: Neu5Ac(a2-6)Gal(b1-4)GlcNAc6S
Procedure, shortened: as §1

B1: F4 (Escherichia coli), A0A6L9DDF0 (protein)
chain: MKKTLIALALAASAVSGMAHAWTSGDFNGTVDIGGSIDATNYRQKWEWEVGTGLNGFYNALSELTNNDTKLTITVTGNKPILLGRTKEAFVTPTAGGWGGIPQIAFTDYKGAPVELKNPDGETNKGLAYFVLPMKNADGTEAGSVRVNASYAGAVVEKTSDSSAKLFSAYAGEVIRIFNGGLPVNVTQSELQSGVAAADRTALFGSLGKADLVAQFQAVIPGATVTDGTSSEHCTMRLLASAAYALGIADGQTIEATFNQAVTTSTQWSAPLNVAITYY
Fuc(a1-2)Gal(b1-3)GalNAc
  glycan array binding signal (z-score): -0.145
[1]
  glycan array binding signal (z-score): -0.191
[2]
  glycan array binding signal (z-score): -0.144
[3]
  glycan array binding signal (z-score): -0.33
Fuc(a1-3)GlcNAc
  glycan array binding signal (z-score): -0.164
Gal(a1-2)Gal
  glycan array binding signal (z-score): -0.128
[4]
  glycan array binding signal (z-score): -0.232
Gal(b1-4)GlcNAc
  glycan array binding signal (z-score): -0.137
[5]
  glycan array binding signal (z-score): -0.276
[6]
  glycan array binding signal (z-score): -0.397
Gal4S6S(b1-4)GlcNAc
  glycan array binding signal (z-score): 0.285
Gal6S(b1-4)Glc
  glycan array binding signal (z-score): -0.213
Gal6S(b1-4)GlcNAc
  glycan array binding signal (z-score): 1.48
GlcNAc(b1-3)Gal(b1-4)Glc
  glycan array binding signal (z-score): 8.86
[7]
  glycan array binding signal (z-score): 0.052
[8]
  glycan array binding signal (z-score): -0.311
[9]
  glycan array binding signal (z-score): -0.291
[10]
  glycan array binding signal (z-score): -0.209
[11]
  glycan array binding signal (z-score): -0.282
[12]
  glycan array binding signal (z-score): 2.09
[13]
  glycan array binding signal (z-score): -0.176
[14]
  glycan array binding signal (z-score): -0.185
[15]
  glycan array binding signal (z-score): -0.21
Neu5Ac(a2-3)GalNAc
  glycan array binding signal (z-score): -0.397
[16]
  glycan array binding signal (z-score): 2.24
[17]
  glycan array binding signal (z-score): -0.382
